# Data as given in PubChem BioAssay AID651621 (National Center for Advancing Translational Sciences (NCATS), 2012).
# Active and inactive are the calls of the source.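 The calls were made as follows: active = inhibition of 60% or more at 11 µM; inconclusive = inhibition from 30% up to under 60% at 11 µM; inactive = inhibition below 30% at 11 µM.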
# Target: Ubiquitin carboxyl-terminal hydrolase 1 (Homo sapiens) + WD repeat-containing protein 48 (Homo sapiens) (UniProt O94782+Q8TAF3)
# Experiment: Inhibitors of USP1/UAF1: SAR in USP1/UAF1 diubiquitin SDS-PAGE gel assay
# Settings: purified USP1/UAF1, K63 diubiquitin cleavage, at 11 µM, stronger effect = higher value
# From the text: Deubiquitinating enzymes (DUBs) are a class of enzymes that can cleave isopeptide bond formed between the C-terminal carboxylate of ubiquitin and a lysine side-chain amino group on the target protein. Among them, ubiquitin specific proteases (USPs) constitute the largest DUB family. Human USPs are emerging as promising targets for pharmacological intervention because of their connection to a number of human diseases, including prostate, colon and breast cancer (1, 2), pediatric acute lymphoblastic leukemia (3), and familial cylindromatosis (4). The advantage of inhibiting USPs lies in the potential specificity of therapeutic intervention that can lead to better efficacy and reduce nonspecific side effects. In a collaboration between the University of Delaware and the NIH Chemical Genomics Center, a high-throughput screen assay was developed to screen for USP1/UAF1 inhibitors (5). This assay is a orthogonal assay that tested for activity in a USP1/UAF1 diubiquitin SDS-PAGE gel assay. NIH Chemical Genomics Center [NCGC] […]
# The inhibition assay contains 100 nM for USP1/UAF1, 2 microM K63 linked diubiquitin, and inhibitors at varied concentrations (0.08 microM - 114 microM). […] The intensity of the individual diubiquitin and monoubiquitin band was quantified using Quantity One 4.3.1 (Biorad, Hercules, CA). The percentage of the conversion was determined and used to calculate the reaction rate. […]
# Ubiquitin carboxyl-terminal hydrolase 1 (Homo sapiens) + WD repeat-containing protein 48 (Homo sapiens), sequence (O94782 whole entry, looked up): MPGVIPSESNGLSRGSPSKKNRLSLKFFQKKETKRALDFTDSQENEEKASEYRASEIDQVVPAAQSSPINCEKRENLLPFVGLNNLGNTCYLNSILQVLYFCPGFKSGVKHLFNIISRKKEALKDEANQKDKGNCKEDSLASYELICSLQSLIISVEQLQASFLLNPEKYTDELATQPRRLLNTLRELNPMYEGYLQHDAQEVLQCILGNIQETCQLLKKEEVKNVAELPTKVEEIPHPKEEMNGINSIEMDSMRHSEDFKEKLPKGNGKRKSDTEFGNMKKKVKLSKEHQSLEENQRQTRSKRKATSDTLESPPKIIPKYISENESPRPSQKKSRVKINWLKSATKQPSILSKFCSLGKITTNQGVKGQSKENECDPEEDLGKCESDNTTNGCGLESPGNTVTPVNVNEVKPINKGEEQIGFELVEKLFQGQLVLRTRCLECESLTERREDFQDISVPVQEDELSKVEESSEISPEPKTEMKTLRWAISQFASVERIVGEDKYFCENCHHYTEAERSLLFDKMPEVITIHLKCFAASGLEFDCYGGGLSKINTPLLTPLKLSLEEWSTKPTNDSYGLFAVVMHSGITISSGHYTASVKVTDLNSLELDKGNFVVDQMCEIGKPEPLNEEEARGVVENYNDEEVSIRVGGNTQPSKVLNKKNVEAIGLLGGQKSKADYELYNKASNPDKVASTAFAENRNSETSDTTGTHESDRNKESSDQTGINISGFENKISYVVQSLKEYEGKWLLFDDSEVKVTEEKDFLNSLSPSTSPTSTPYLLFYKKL
# Ubiquitin carboxyl-terminal hydrolase 1 (Homo sapiens) + WD repeat-containing protein 48 (Homo sapiens), sequence (Q8TAF3 whole entry, looked up): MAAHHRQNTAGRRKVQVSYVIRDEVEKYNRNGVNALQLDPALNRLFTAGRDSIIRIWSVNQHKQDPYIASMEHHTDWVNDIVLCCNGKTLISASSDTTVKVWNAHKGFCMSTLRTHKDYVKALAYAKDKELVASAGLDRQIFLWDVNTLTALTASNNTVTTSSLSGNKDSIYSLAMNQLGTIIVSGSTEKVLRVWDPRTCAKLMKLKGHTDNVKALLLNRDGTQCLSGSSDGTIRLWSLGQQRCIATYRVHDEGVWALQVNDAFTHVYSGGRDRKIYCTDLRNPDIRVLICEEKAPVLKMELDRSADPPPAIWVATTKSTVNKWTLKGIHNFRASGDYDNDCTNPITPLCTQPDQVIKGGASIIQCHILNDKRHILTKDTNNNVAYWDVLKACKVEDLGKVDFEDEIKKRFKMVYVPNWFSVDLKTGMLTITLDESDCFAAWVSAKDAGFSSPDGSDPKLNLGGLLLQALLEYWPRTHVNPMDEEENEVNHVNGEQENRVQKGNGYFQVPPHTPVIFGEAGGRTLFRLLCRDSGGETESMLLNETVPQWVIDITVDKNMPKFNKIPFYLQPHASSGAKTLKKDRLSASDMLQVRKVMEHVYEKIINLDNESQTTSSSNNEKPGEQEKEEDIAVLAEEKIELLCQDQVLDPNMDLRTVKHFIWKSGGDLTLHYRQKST
row,Compound,inhibition
1,Cc1cnc(-c2ccccc2C(C)C)nc1NCc1ccc(-n2ccnn2)cc1,98.5% (active)
